In PubChem BioAssay AID2023 (NMMLSC, 2009) one finds GFP response vs DMSO data, which are given here for 27 molecules.

Hit rate of the full screen: of about 320,000 compounds, about 1,100 (0.34%) were called active.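 How the source made its calls: active means GFP response vs DMSO above a set limit, about the screen mean plus 3 SD (cut at about 150% in these data); inconclusive means under 70 cell events counted for the yeast strain; inactive means the rest.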 What follows is part of a selection rich in actives, with near analogues and random picks from the rest.

This assay in a line: TOR pathway LAP4-GFP level changes – S. cerevisiae, multiplex flow cytometry, MLPCN library, primary screen (AID 2023). Conditions: 3 h, at 10 µM, active compounds read high, median GFP as percent of DMSO wells. In general terms: In flow cytometry, cells or beads pass a laser one at a time.
For `FC(F)(F)c1cnc(Oc2ccccc2-c2nnc(-c3ccc(Cl)cc3)o2)c(Cl)c1`, the GFP response vs DMSO is 96.3% (inactive).

`Cc1ccc(Oc2nc(-c3ccccn3)nc3ccccc23)cc1`: the GFP response vs DMSO was 151% (active). Turning to `CC(=O)NCCC(=O)Nc1cc(S(=O)(=O)N2CCCCC2)ccc1Oc1cccc(C)c1`, the GFP response vs DMSO was 87.1% (inactive).

With `O=C(NCCc1csc(-c2ccccc2)n1)c1ccccc1F`, the GFP response vs DMSO is 120% (inactive). Consider `O=C(/C=C/c1ccc(Cl)cc1Cl)c1cccnc1`, for which the GFP response vs DMSO was 99.4% (inactive).

`O=C(CN1C(=O)NC2(CCCC2)C1=O)NCC1CCCO1` (configuration not stated): the GFP response vs DMSO was 104% (inactive). As to `Cc1ccc(CSCC(N)C(=O)O)cc1` (configuration not stated), the GFP response vs DMSO was 97% (inactive).

For the molecule `O=[N+]([O-])c1ccc(F)cc1Oc1nc(-c2cccnc2)nc2ccccc12`, the GFP response vs DMSO was 100% (inactive). Regarding `Cc1cccnc1NC(=O)c1cccc(S(=O)(=O)N2CCN(c3ccc(F)cc3)CC2)c1`, the GFP response vs DMSO was 87.3% (inactive). The same measure for `C#CCOCCOCCOCCNc1nc(N2CCN(C(=O)CCCCCCCCCCNC(=O)[C@H]([C@@H](C)CC)n3cc(CCCCN=C(N)N)nn3)CC2)nc(N2CCN(C(=O)CCCCCCCCCCNC(=O)[C@H](CO)n3cc(CCCSC)nn3)CC2)n1`: 135% (inactive).

Regarding `Cc1cc2ccccc2n1CCC(=O)O`, the GFP response vs DMSO was 154% (active).

Turning to `CN1CCCc2cc(C#N)c(=O)[nH]c21`, the GFP response vs DMSO was 105% (inactive).

As for `COc1ccc(Cl)cc1NC(=O)CN(C)C(=O)CCCc1c[nH]c2ccccc12`, the GFP response vs DMSO is 99.5% (inactive). As to `CC(C)CC1(C)NC(=O)N(CC(=O)Nc2ccc3c(c2)OCCO3)C1=O` (configuration not stated), the GFP response vs DMSO was 95.9% (inactive). On to `O=[N+]([O-])c1ccc(S(=O)(=O)Nc2cccc(-c3ccc(N4CCCC4)nn3)c2)cc1`, for which the GFP response vs DMSO was 100% (inactive). Regarding `CC1=C/C(=N\OS(=O)(=O)c2ccccc2)C=CC1=O`, the GFP response vs DMSO is 257% (active).

Regarding `CCOc1ccc(CCNC(=O)CN2C(=O)NC3(CCc4ccccc43)C2=O)cc1OCC` (configuration not stated), the GFP response vs DMSO is 98.4% (inactive). Regarding `NC(=O)c1ccccc1N=Cc1ccc2ccccc2c1`, the GFP response vs DMSO is 88.2% (inactive).

On to `O=C(CC1SC(=Nc2ccccc2F)N(CCN2CCOCC2)C1=O)Nc1ccc(F)cc1F` (configuration not stated), for which the GFP response vs DMSO is 126% (inactive).

For `O=C(COc1cccnc1[N+](=O)[O-])Nc1ccc(Cl)cc1F`, the GFP response vs DMSO was 178% (active). To `COc1cnc(-c2ccccn2)nc1Oc1ccc(C(C)(C)C)cc1` belongs 107% (inactive); to `O=C(c1cccc(Cl)c1)N1CCN(Cc2ccccc2)CC1`, 101% (inactive); to `COC(=O)C[n+]1cccc2ccccc21`, 212% (active). As for `O=C(Nc1cccnc1)c1ccc(Cl)c([N+](=O)[O-])c1`, the GFP response vs DMSO is 119% (inactive). For the molecule `O=c1[nH]c2ccccc2n2c(-c3ccccc3)nnc12`, the GFP response vs DMSO was 87.9% (inactive).

`Cc1ccc(C(=O)N2CCCC(c3ccccc3)=N2)cc1`: the GFP response vs DMSO was 107% (inactive).

Consider `NC(=O)Cc1nc2scc(-c3ccc(Cl)cc3)c2c(=O)[nH]1`, for which the GFP response vs DMSO is 95.5% (inactive).
